# Screening data from PubChem.
# KAT2A inh: qHTS Assay for Inhibitors of GCN5L2; Histone acetyltransferase KAT2A (Homo sapiens), Q92830; GCN5L2 HAT assay, ThioGlo1 CoA-SH fluorescence; Potency, µM (doses to about 58.9 µM), without a hit: at the top dose activity change, negative = inhibition, actives largely listed as inhibitors; 390,000 tested, 0.21% active; further: potency means the concentration at half of the fitted maximal effect; on the % scale 0 is the no-effect control and ±100 the full control effect
#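 Compounds, pin-transferred from DMSO stocks, meet 20nM GCN5L2 for 15 min before the reaction begins with H3(1-25) peptide (75uM) and acetyl-CoA (70uM). Thiol-reactive ThioGlo1 reports CoA release over 20 min at room temperature.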
# BAZ2B block: qHTS Assay for Inhibitors of BAZ2B | AlphaScreen BAZ2B-H3K14Ac peptide displacement | Potency, µM (doses to about 114 µM), for the others: top-dose activity change, negative = inhibition, hits mostly inhibitors | 360,000 tested, 4.4% active; further: potency means the concentration at half of the fitted maximal effect; on the % scale 0 is the no-effect control and ±100 the full control effect; nearly all actives have a fitted effect of over 60% in size
#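 BAZ2B (50 nM) with biotin-H3(5-23)K14Ac peptide (50 nM) in PBS pH 7.4, 0.01% Tween-20, preformed 30 min, then compound 30 min at room temperature; top concentration 110uM. AlphaScreen streptavidin donor/nickel chelate acceptor beads (10 ug/mL final), 20 min dark, signal read.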
# JMJD2A Tudor: qHTS Assay for Inhibitors of JMJD2A-Tudor Domain | AlphaScreen JMJD2A-Tudor / H3K4me3 peptide binding | Potency, µM (highest dose often 114 µM), for the others: at the top dose activity change, negative = inhibition, usual class: inhibitors | 390,000 tested, 4.4% active; further: potency means the concentration at half of the fitted maximal effect; on the % scale 0 is the no-effect control and ±100 the full control effect; nearly all actives have a fitted effect of over 50% in size
# HP1b binding inh: HTS for Inhibitors of HP1-beta Chromodomain Interactions with Methylated Histone Tails; Potency, µM (top dose mostly 114 µM), without a hit: at the top dose activity change, negative = inhibition, actives largely listed as inhibitors; AlphaScreen HP1-beta / biotin-H3K9me3 peptide binding; Chromobox protein homolog 1 (Homo sapiens), P83916; 390,000 tested, 0.56% active; AID 540317, 2011; further: potency means the concentration at half of the fitted maximal effect; nearly all actives have a fitted effect of over 70% in size
#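 Compound inhibition of the preformed complex between 50 nM HP1-beta and 50 nM biotinylated H3K9me3 peptide was read by AlphaScreen. Buffer was PBS pH 7.4 with 0.01% Tween-20. Incubations ran 30 min at room temperature, with 10 ug/mL donor/acceptor beads.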
# PLK1 PBD inh: qHTS for Inhibitors of PLK1-PDB (polo-like kinase 1 - polo-box domain): Primary Screen; Serine/threonine-protein kinase PLK1 (Homo sapiens), P53350; Plk1 PBD binding of FITC phosphopeptide, fluorescence polarization; 360,000 tested, 2.8% active; Potency, µM, for the others: max response, negative = inhibition, hits mostly inhibitors; further: potency means the concentration at half of the fitted maximal effect; series mostly up to about 57 µM; on the % scale 0 is the no-effect control and ±100 the full control effect; nearly all actives have a fitted effect of over 65% in size
# Target sequence (P53350 whole entry, looked up, the tested form may be a part): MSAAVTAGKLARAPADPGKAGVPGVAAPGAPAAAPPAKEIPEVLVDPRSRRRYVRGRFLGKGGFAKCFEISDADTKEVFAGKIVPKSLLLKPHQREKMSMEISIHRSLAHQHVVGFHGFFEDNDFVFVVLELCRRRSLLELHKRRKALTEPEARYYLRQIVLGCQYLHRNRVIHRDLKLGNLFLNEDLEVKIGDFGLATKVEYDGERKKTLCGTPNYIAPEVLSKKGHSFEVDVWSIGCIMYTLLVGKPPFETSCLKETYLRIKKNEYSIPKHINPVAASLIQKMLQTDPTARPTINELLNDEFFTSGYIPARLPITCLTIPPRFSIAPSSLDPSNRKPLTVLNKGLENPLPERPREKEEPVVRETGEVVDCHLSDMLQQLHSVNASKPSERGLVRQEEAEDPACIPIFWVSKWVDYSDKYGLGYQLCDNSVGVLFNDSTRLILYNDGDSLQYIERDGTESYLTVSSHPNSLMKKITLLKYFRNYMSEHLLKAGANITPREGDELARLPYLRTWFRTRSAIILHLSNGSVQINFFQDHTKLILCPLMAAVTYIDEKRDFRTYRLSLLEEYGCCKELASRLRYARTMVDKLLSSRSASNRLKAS
# PI5P4Ka inh: qHTS for Inhibitors of phosphatidylinositol 5-phosphate 4-kinase (PI5P4K). max response, %. Phosphatidylinositol 5-phosphate 4-kinase type-2 alpha (Homo sapiens), P48426. 330,000 tested, 1.2% active. PI5P4Kalpha enzyme, ADP-Glo luminescence, 60 min; active compounds read low. AID 652105, 2013; active means max response of -50% or lower; inconclusive means between -30% and -50%; inactive means -30% or higher; further: value at the top dose of about 77 µM; on the % scale 0 is the no-effect control and ±100 the full control effect
#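 PI5P4Kalpha ADP-Glo assay; 5 microM ATP final; 60 min RT reaction; HEPES pH 7.4/EGTA/CHAPS, 5% DMSO; controls lacking substrate or enzyme; luminescent end-point.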
# ADP-Glo counter: qHTS for Inhibitors of PI5P4K: ADP-Glo counter assay | shares compounds with PI5P4Ka inh | ADP-Glo detection counter-screen, luciferase luminescence, no enzyme | Potency, µM (top dose mostly 76.9 µM), without a hit: at the highest dose activity change, negative = inhibition, usual class: inhibitors | 1,100 tested, under 10 active | AID 743285, 2014
# The depositor's hits bear a star; u = inconclusive; x = no result shown; [ ] = dose if it differs, or a comment. Most compounds without a hit are left out; they make up all but 7% or so of the library. Unless noted, the call rests on the fitted dose curve; in most records, active means well fitted curve in the direction sought with a large enough effect; inconclusive means small, poorly fitted or top-dose-only effect, or another doubt; inactive means no such curve, though single readings can be large; an effect the other way counts as inactive or inconclusive.
SMILES,KAT2A inh,BAZ2B block,JMJD2A Tudor,HP1b binding inh,PLK1 PBD inh,PI5P4Ka inh,ADP-Glo counter
COC(=O)c1ccc(C2/C(=C(/O)c3ccc(OC)cc3)C(=O)C(=O)N2CC2CCCO2)cc1 (centres undefined),-1%,5%,-10%,2%,-4%,x,x
CCOc1ccc(NC(=O)Cc2ccc(NC(=O)N3CCCCc4ccccc43)cc2)cc1,5%,-23%,-25%,12%,x,x,x
COc1cc(C(=O)N/N=C(\C)c2ccccn2)cc(OC)c1OC,3%,-17%,-19%,20%,-3%,-7,x
COc1ccc2oc(C(=O)Nc3ccc(N4CCOCC4)cc3)c(C)c2c1,-3%,50µM*,u,-15%,-11%,-68*,-1%
Cc1ccc(CCNC(=O)CCCn2c(=O)c3ccccc3n(Cc3ccccc3C#N)c2=O)cc1,-4%,0%,0%,21%,x,x,x
CCSc1ncc(Cl)c(C(=O)Nc2c(C(=O)Nc3ccc(Cl)cc3)oc3ccccc23)n1,3%,-5%,-3%,29%,x,x,x
Cc1cc(-c2nc3c4c5c(sc4[nH]c(=O)n3n2)CCC5)c(C)o1,u,50µM*,u,u,u,-59*,-6%
Cc1cc(NC(=O)COC(=O)CCn2c(C)csc2=O)c([N+](=O)[O-])cc1C,x,x,x,x,-4%,-24,x
Cc1ccc2c(CC(=O)OCC(=O)N(CC(C)C)c3c(N)n(Cc4ccccc4)c(=O)[nH]c3=O)coc2c1,-9%,u,u,-9%,-13%,-59*,-1%
C[C@@H]1COC(=O)[C@@H](CC(=O)OC(C)(C)C)C/C=C\C[C@@H](CC(=O)N[C@H](CO)Cc2ccccc2)C(=O)N1,-5%,x,4%,58%,3%,2,x
CCCCn1c(=O)[nH]c(=O)c2c1nc(-c1ccc(-c3ccccc3Br)o1)n2CC,-9%,-9%,-19%,16%,-19%,-53*,-1%
CC1(C(=O)O)CCC(C(=O)NNC(=O)c2ccccc2Cl)C1(C)C (centres undefined),x,x,-12%,9%,-1%,6,x
CN(CCO)c1nc(N)c2c(N)nc3c(c2c1C#N)CC(=O)N3C1CCCC1,-15%,u,x,x,x,x,x
O=c1cc(CN2CCN(S(=O)(=O)c3cccc(Cl)c3)CC2)c2ccc(O)cc2o1,-28%,x,-10%,24%[57 µM],-7%,-74*,-6%
COC(=O)c1c(NC(C)=O)sc(C(=O)Nc2ccccc2)c1C,0%,-14%,-11%,0%,-5%,u,2%
Cc1cccc2cc(CN(Cc3cccnc3)C(=S)NCCCN(C)C)c(=O)[nH]c12,0%,u,13µM*,-2%,9.5µM*,-53*,-3%
Cc1ccsc1CN(C(=O)COc1ccccc1Cl)C1CCS(=O)(=O)C1 (centres undefined),-7%,-2%,-19%,17%,x,x,x
CN1CCN(C(=O)CCN2C(=O)/C(=C\c3ccc(Cl)cc3)SC2=S)CC1,u,-34%,-28%,11%,-19%,-12,x
COc1ccc(NC(=O)CCN2CCCC(C)C2)cc1 (centres undefined),-5%,-3%,4%,28%,3%,1,x
CCCC(C(=O)NCCC(C)C)N(Cc1ccccc1Cl)C(=O)c1snc(C(N)=O)c1N (centres undefined),-11%,5%,-10%,14%,-11%,7,x
Nc1nc(Nc2ccc(Cl)cc2)nc(NCc2ccco2)c1[N+](=O)[O-],-3%,u,-17%,10%,3%,-54*,-2%
CCOc1ccc(NC(=O)c2oc3ccccc3c2NC(=O)C(C)(C)C)cc1,-6%,-2%,-10%,60%,x,x,x
CCOC(=O)C12CC1/C(=N\O)c1ccccc1O2 (centres undefined),6%,x,x,x,x,x,x
Cc1cc(-c2csc(N)n2)c(C)n1C,-16%,50µM*,u,-22%,-29%,-60*,-6%
Cc1ccc(Nc2nc(NCc3ccco3)c3ccccc3n2)cc1,-10%,-37%,u,0%,4%,x,-2%
SMILES,KAT2A inh,BAZ2B block,JMJD2A Tudor,HP1b binding inh,PLK1 PBD inh,PI5P4Ka inh,ADP-Glo counter
Nc1nc(N)c2cc(Sc3ccc4ccccc4c3)ccc2n1,-5%,-35%,-20%,31%,1%,-51*,0%
c1coc(CNc2nc(N3CCCCC3)nc3ccccc23)c1,1%,u,-26%,2%,-6%,-8,x
CC(C)(C)NC(=O)Nc1ccc(Cn2cc(C(F)(F)F)ccc2=O)cc1,-3%,2%,32µM*,-5%,24µM*,-55*,-1%
CC(C)(C(=O)N1CCC1(C)C(=O)NS(=O)(=O)c1ccc(C#N)cc1)c1ccccc1 (centres undefined),x,x,x,x,-14%,-25,-4%
Cc1cc(C)cc(NC(=O)Cn2nnc(C(=O)NCc3ccc(F)cc3)c2N)c1,-8%,-14%,10µM*,3%,3µM*,-56*,-3%
CCOC(=O)Nc1ccc2c(CNC(C)c3ccccc3OC)cc(=O)oc2c1 (centres undefined),-6%,-10%,-21%,3%,-1%,-90*,-6%
O=C(CNC(=O)c1ccc(F)cc1)Nc1ccccc1C(F)(F)F,-9%,-21%,-3%[11.4 µM],25%,1%,3,x
COc1ccc2[nH]c3c(N4CCc5ccccc5C4)ncnc3c2c1,-26%,u,u,-18%,6%,-15,x
CC[C@]12c3[nH]c4cc(-c5ccco5)ccc4c3CCN1C(=O)[C@@H](CC(=O)NCCC1=CCCCC1)C[C@@H]2C(=O)N1CCN(C(=O)c2ccco2)CC1,u,x,u,9%,-5%,-73*,1%
CCCCn1c(NC(=O)c2ccco2)c(S(=O)(=O)c2ccc(C)cc2)c2nc3ccccc3nc21,-11%,-6%,-25%,8%,u,-2,x
CS(=O)(=O)N1CCN(c2ccccc2NC(=O)Nc2cccc(Cl)c2)CC1,-17%,3%,-14%,19%,-20%,0,x
Cc1ccc2nc(SCC(=O)N(CC(C)C)c3c(N)n(CC(C)C)c(=O)[nH]c3=O)[nH]c2c1,-5%,0%,-2%,44%,-5%,3,x
CC(=O)Nc1cc(NC(C)=O)cc(C(=O)OCC(=O)N(c2ccccc2)C2CCS(=O)(=O)C2)c1 (centres undefined),-8%,-31%,-8%,41%,3%,-20,x
Nc1nc(Nc2cccc(Cl)c2)nc(NCc2ccco2)c1[N+](=O)[O-],2%,u,u,-20%,-6%,-54*,-2%
Cc1ccc(-c2cn(C[C@H]3CC[C@@H]([C@@H]4CC[C@H](Cn5cc(-c6ccc(C)cc6)nn5)O4)O3)nn2)cc1,-2%,39%,-16%,41%,2%,-2,x
Cc1ccc(Nc2nc(-c3sc(N)nc3C)cs2)cc1,-28%,40µM*,50µM*,u,u,-54*,-3%
